Results reported in PubChem BioAssay AID1159580 (chemical genetic matrix, 2015).
Where “and” joins values, the source holds several entries; their conditions need not be identical. Equal entries are not always repeated. In all, about 5,500 compounds went through this assay and about 2,000 (36%) were called active. Not shown: some 18% with an inconclusive outcome. No stated cut-off is given here; in the data, active means normalized growth mostly below about 0.91 (no sharp cut-off); inconclusive means no clear call, values can overlap the other calls; inactive means mostly above about 0.92. This is one part of the list.

Test: chemical genetic growth profiling, strain panel (AID 1159580);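 further: tested at 20 µM; growth read once vehicle control cultures reached saturation at 30 °C; 1 = growth at the plate median or of vehicle wells; lower values mean less growth of the strain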
Conditions: S. cerevisiae deletion strains, growth OD

Measured: normalized growth

CCCN(CCC)S(=O)(=O)c1ccc(C(=O)O)cc1
inactive: locus YAL013W, strain DEP1, hits give low values 0.992 | locus YAL021C, strain ccr4, hits give low values 0.998 | locus YAL026C, strain drs2, hits give low values 0.999 | locus YAL030W, strain snc1, hits give low values 0.992 | locus YBL061C, strain skt5, hits give low values 0.991 | locus YBR009C, strain hhf1, hits give low values 0.997 | locus YBR021W, strain FUR4, hits give low values 0.945 | locus YBR023C, strain chs3, hits give low values 0.994 | locus YBR171W, strain sec66, hits give low values 0.968 | locus YBR229C, strain ROT2, hits give low values 1 | locus YBR231C, strain swc5, hits give low values 0.955 | locus YBR279W, strain paf1, hits give low values 0.996 | locus YCL011C, strain gbp2, hits give low values 1 | locus YCL016C, strain dcc1, hits give low values 1 | locus YCL029C, strain bik1, hits give low values 1.02 | locus YCL069W, strain vba3, hits give low values 0.981 | locus YCR088W, strain abp1, hits give low values 0.993 | locus YDL005C, strain med2, hits give low values 0.987 | locus YDL035C, strain GPR1, hits give low values 0.998 | locus YDL040C, strain nat1, hits give low values 0.99 | locus YDL074C, strain BRE1, hits give low values 0.998 | locus YDL101C, strain DUN1, hits give low values 1.01 | locus YDL134C, strain PPH21, hits give low values 1 | locus YDL185W, strain tfp1, hits give low values 1.01 | locus YDL192W, strain arf1, hits give low values 1.01 | locus YDR001C, strain nth1, hits give low values 0.987 | locus YDR069C, strain doa4, hits give low values 0.987 | locus YDR101C, strain arx1, hits give low values 1 | locus YDR137W, strain rgp1, hits give low values 1.01 | locus YDR150W, strain NUM1, hits give low values 0.998 | locus YDR159W, strain sac3, hits give low values 1 | locus YDR162C, strain NBP2, hits give low values 0.999 | locus YDR195W, strain ref2 0.933 | locus YDR297W, strain sur2, hits give low values 0.998 | locus YDR318W, strain mcm21, hits give low values 1.02 | locus YDR334W, strain swr1, hits give low values 0.997 | locus YDR335W, strain msn5, hits give low values 0.992 | locus YDR388W, hits give low values 1.01 | locus YDR392W, strain spt3, hits give low values 1.01 | locus YDR502C, strain sam2, hits give low values 1.02 | locus YEL003W, strain gim4, hits give low values 0.99 | locus YEL037C, strain rad23, hits give low values 0.993 | locus YEL061C, strain CIN8 (second series), hits give low values 0.982 | locus YEL061C, strain CIN8, hits give low values 1 | locus YER015W, strain faa2, hits give low values 0.999 | locus YER016W, strain bim1, hits give low values 0.994 | locus YER110C, hits give low values 1.01 | locus YER111C, strain swi4, hits give low values 0.979 | locus YER155C, strain BEM2 (second series), hits give low values 0.978 | locus YER155C, strain BEM2, hits give low values 1.01 | locus YER167W, strain BCK2, hits give low values 1 | locus YFR010W, strain ubp6, hits give low values 0.983 | locus YGL078C, strain dbp3, hits give low values 1.01 | locus YGL086W, strain mad1, hits give low values 1 | locus YGL167C, strain pmr1, hits give low values 0.991 | locus YGL173C, strain kem1, hits give low values 0.976 | locus YGL227W, strain vid30, hits give low values 0.988 | locus YGL240W, strain doc1, hits give low values 0.976 | locus YGL248W, strain PDE1, hits give low values 1 | locus YGL253W, strain hxk2, hits give low values 1 | locus YGR078C, strain PAC10, hits give low values 0.967 | locus YGR135W, strain pre9, hits give low values 1.03 | locus YGR229C, strain SMI1, hits give low values 0.982 | locus YGR252W, strain gcn5, hits give low values 1 | locus YHR013C, strain ard1, hits give low values 0.986 | locus YHR027C, strain rpn1, hits give low values 0.999 | locus YHR030C, strain SLT2, hits give low values 1 and 1.02 | locus YHR079C, strain IRE1 (second series), hits give low values 1.01 | locus YHR079C, strain IRE1, hits give low values 1.01 | locus YHR094C, strain hxt1, hits give low values 1.01 | locus YHR129C, strain ARP1, hits give low values 1.01 | locus YHR142W, strain chs7, hits give low values 1 | locus YHR200W, strain rpn10, hits give low values 1.01 | locus YIL066C, strain RNR3, hits give low values 0.996 | locus YIL073C, strain SPO22, hits give low values 1.08 | locus YIL125W, strain kgd1, hits give low values 1.01 | locus YIR030C, strain dcg1, hits give low values 1 | locus YJL092W, strain hpr5, hits give low values 0.981 | locus YJL095W, strain BCK1 (second series), hits give low values 0.995 | locus YJL095W, strain BCK1, hits give low values 1.02 | locus YJL115W, strain asf1, hits give low values 0.989 | locus YJL129C, strain trk1, hits give low values 0.99 | locus YJL134W, strain LCB3, hits give low values 0.997 | locus YJL154C, strain vps35, hits give low values 0.99 | locus YJL164C, strain tpk1, hits give low values 1.01 | locus YJL166W, strain qcr8, hits give low values 0.966 | locus YJL168C, strain set2, hits give low values 1 | locus YJL187C, strain SWE1 (second series), hits give low values 1.01 | locus YJL187C, strain SWE1, hits give low values 0.991 | locus YJR043C, strain POL32, hits give low values 1 | locus YJR066W, strain TOR1, hits give low values 0.965
